Test results reported in PubChem BioAssay.
For some assays here: Results with a measured potency or affinity are listed apart. The source made the active and inactive calls. Unless noted, the rule behind the calls is not given here.

Experiments:
[1] = antimalarial activity against Dd2 strain (AID 2302;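 active = growth inhibition above 50% at the single 2 µM test dose, taken to imply half-maximal potency below 2 µM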;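 note: 0% = DMSO untreated growth and 100% = chloroquine plus artemisinin killed control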); details: P. falciparum Dd2 in RBCs, LDH growth readout, 72 h; at 2 µM; stronger effect = higher value
[2] = human hepatoma cell viability loss – ATP luminescence, cytotoxicity control for P. falciparum antimalarial project, primary screen (AID 2303;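 active = inhibition above 50%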;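 note: 0% = DMSO wells and 100% = digitonin-killed cells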); details: HepG2 viability, 24-48 h, at 10 µM, stronger effect = higher value
[3] = molecular target: L-lactate dehydrogenase (Plasmodium falciparum (isolate CDC / Honduras)) (UniProt Q27743); assay: PfLDH activity inhibition – cell lysate, 3D7 strain, counter-screen for P. falciparum growth inhibition project (AID 2304);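 note: 0% = vehicle and 100% = reference inhibitor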; details: P. falciparum 3D7 crude extract, LDH APAD/NBT absorbance; at 2 µM; stronger effect = higher value
Sequence of L-lactate dehydrogenase (Plasmodium falciparum (isolate CDC / Honduras)) (Q27743 whole entry, looked up): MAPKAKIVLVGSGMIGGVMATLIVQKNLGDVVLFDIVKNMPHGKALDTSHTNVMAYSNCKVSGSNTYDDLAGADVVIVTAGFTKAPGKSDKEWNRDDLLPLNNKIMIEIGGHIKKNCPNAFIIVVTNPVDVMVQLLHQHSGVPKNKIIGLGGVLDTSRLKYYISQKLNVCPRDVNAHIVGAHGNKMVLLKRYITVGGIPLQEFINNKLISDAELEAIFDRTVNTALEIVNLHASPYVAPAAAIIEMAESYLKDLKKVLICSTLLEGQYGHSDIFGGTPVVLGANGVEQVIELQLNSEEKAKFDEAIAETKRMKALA

[4] = inhibition of 3D7 malaria parasite growth – strain 3D7 (AID 2306);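 note: 0% = DMSO wells and 100% = chloroquine plus artemisinin control wells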; details: P. falciparum 3D7 erythrocytic growth, LDH absorbance, 72 h; at 2 µM; stronger effect = higher value
[5] = molecular target: Calcium-dependent protein kinase 1 (Plasmodium falciparum (isolate 3D7)) (UniProt P62344); assay: PfCDPK1 kinase inhibitors, biochemical, TCAMS library (AID 1159585; cut-off not given, nearly all actives have IC50 up to about 0.98 µM;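 note: inhibitors leave more ATP so luminescence rises with inhibition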); details: recombinant PfCDPK1, Kinase-Glo ATP depletion luminescence
Sequence of Calcium-dependent protein kinase 1 (Plasmodium falciparum (isolate 3D7)) (P62344 whole entry, looked up): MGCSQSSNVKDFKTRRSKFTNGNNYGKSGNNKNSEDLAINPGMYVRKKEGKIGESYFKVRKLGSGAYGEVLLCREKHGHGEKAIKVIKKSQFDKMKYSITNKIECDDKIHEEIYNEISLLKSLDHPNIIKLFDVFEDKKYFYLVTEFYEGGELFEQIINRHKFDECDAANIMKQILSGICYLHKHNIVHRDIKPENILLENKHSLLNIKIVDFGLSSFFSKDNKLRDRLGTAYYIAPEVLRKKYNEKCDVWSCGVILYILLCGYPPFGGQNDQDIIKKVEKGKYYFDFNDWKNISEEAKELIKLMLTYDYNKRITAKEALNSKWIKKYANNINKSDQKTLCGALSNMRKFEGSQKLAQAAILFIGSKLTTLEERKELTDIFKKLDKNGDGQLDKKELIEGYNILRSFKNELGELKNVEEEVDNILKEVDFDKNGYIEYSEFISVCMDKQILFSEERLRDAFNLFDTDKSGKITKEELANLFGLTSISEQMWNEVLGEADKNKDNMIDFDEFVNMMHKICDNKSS

[6] = molecular target: Plasmodium falciparum protein kinase 6 (PK6, PF3D7_1337100) (UniProt Q8IDW1); assay: PfPK6 kinase inhibitors, biochemical, TCAMS library (AID 1159586); details: recombinant PfPK6, Kinase-Glo ATP depletion luminescence
Sequence of Plasmodium falciparum protein kinase 6 (PK6, PF3D7_1337100) (Q8IDW1 1-305): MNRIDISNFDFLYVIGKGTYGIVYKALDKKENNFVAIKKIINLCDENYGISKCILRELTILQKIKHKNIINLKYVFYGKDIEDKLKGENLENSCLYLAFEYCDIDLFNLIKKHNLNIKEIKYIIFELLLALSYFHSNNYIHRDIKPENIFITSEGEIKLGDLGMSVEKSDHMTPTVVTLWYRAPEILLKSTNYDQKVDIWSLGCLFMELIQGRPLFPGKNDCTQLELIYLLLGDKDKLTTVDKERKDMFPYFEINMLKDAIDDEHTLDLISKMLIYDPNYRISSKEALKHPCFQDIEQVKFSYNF

[7] = molecular target: Protein kinase 7 (PK7), Plasmodium falciparum 3D7 (PF3D7_0213400) (UniProt Q7YTF7); assay: inhibition of Plasmodium PK7 catalytic activity – biochemical, TCAMS antimalarial set, Kinase-Glo luminescence (AID 1159587); details: recombinant PfPK7, Kinase-Glo ATP depletion luminescence
Sequence of Protein kinase 7 (PK7), Plasmodium falciparum 3D7 (PF3D7_0213400) (Q7YTF7 1-343): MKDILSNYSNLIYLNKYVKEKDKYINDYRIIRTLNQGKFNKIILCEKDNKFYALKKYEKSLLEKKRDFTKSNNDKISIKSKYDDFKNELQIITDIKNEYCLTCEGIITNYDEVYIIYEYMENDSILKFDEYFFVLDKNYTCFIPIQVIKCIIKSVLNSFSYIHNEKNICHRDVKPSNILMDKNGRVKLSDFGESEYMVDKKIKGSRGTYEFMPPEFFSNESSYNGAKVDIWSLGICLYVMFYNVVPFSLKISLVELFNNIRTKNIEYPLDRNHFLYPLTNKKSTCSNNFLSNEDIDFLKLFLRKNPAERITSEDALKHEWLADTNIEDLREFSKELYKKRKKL

[8] = molecular target: Calcium-dependent protein kinase 4 (Plasmodium falciparum (isolate 3D7)) (UniProt Q8IBS5); assay: PfCDPK4 kinase inhibitors, biochemical, TCAMS library (AID 1159588; cut-off not given, nearly all actives have IC50 up to about 0.91 µM); details: recombinant PfCDPK4, Kinase-Glo ATP depletion luminescence
Sequence of Calcium-dependent protein kinase 4 (Plasmodium falciparum (isolate 3D7)) (Q8IBS5 whole entry, looked up): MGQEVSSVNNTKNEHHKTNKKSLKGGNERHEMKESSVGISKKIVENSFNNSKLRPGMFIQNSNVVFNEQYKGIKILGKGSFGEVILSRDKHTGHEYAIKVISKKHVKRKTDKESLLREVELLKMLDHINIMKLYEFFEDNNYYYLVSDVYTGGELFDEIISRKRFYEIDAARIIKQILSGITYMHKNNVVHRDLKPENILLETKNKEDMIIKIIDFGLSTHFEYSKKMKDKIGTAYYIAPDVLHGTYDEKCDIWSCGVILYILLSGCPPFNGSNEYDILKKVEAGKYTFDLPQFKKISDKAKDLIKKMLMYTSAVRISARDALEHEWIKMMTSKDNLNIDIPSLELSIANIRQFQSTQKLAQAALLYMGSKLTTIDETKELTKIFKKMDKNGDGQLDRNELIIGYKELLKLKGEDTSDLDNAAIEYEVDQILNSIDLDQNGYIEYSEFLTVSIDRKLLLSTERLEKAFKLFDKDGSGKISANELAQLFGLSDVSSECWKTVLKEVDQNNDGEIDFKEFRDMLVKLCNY

COc1cc(C)nc2ccc(NC(=O)COCC(=O)Nc3ccc4nc(C)cc(OC)c4c3)cc12
active: inhibition [2] 67% | growth inhibition [4] 100%
inactive: growth inhibition [1] 41% | inhibition [3] 7% | outcome [5] | outcome [6] | outcome [7] | outcome [8]

COc1ccc2nccc(N3CCC(NCCNS(=O)(=O)c4ccc5c(c4)NC(=O)CS5)C3)c2n1 (stereo not given)
inactive: growth inhibition [1] 18% | inhibition [2] 12% | inhibition [3] 2% | outcome [5] | outcome [6] | outcome [7] | outcome [8]
active: growth inhibition [4] 97%

CNC(=O)c1cc(S(=O)(=O)Nc2ccc(OC)cc2)cs1
active: growth inhibition [4] 95%
inactive: growth inhibition [1] 48% | inhibition [2] 11% | inhibition [3] -6% | outcome [5] | outcome [6] | outcome [7] | outcome [8]

Cc1ccc2nc(C)cc(NN=Cc3ccccc3F)c2c1
inactive: inhibition [2] 36% | inhibition [3] -3% | outcome [5] | outcome [6] | outcome [7] | outcome [8]
active: growth inhibition [1] 100% | growth inhibition [4] 97%

O=C(/C=C/c1ccc(Cl)c(Cl)c1)NCCCCCN1CCC(NC(=O)c2ccc(F)c(F)c2)CC1
inactive: growth inhibition [1] 20% | inhibition [2] 36% | inhibition [3] -3% | outcome [5] | outcome [6] | outcome [7] | outcome [8]
active: growth inhibition [4] 99%

C[C@@H](Oc1cc(-n2cnc3ccc(OCC4CCN(S(C)(=O)=O)CC4)cc32)sc1C(N)=O)c1ccccc1C(F)(F)F
active: growth inhibition [1] 50% | growth inhibition [4] 84%
inactive: inhibition [2] 31% | inhibition [3] 5% | outcome [5] | outcome [6] | outcome [7] | outcome [8]

O=S(=O)(NCCN1CCCC1)c1ccc(-c2ccc(CNC3Cc4ccccc4C3)cc2)cc1F
active: growth inhibition [1] 75% | growth inhibition [4] 101%
inactive: inhibition [2] 33% | inhibition [3] -1% | outcome [5] | outcome [6] | outcome [7] | outcome [8]

CCOc1ncccc1CN1CCC(N2CCc3cc(NC(=O)c4ccco4)ccc32)C1 (stereo not given)
active: growth inhibition [1] 94% | growth inhibition [4] 90%
inactive: inhibition [2] 3% | inhibition [3] 1% | outcome [5] | outcome [6] | outcome [7] | outcome [8]

Cc1cccc2[nH]c(-c3ccc(-c4ccc(CNCc5cnn(-c6ccccc6)n5)cc4)s3)nc12
active: growth inhibition [4] 97%
inactive: growth inhibition [1] 48% | inhibition [2] 16% | inhibition [3] -3% | outcome [5] | outcome [6] | outcome [7] | outcome [8]

Cc1cccc2[nH]c(-c3ccc(-c4ccc(NC(=O)c5cncn5C)cc4)s3)nc12
inactive: growth inhibition [1] 30% | inhibition [2] 49% | inhibition [3] 4% | outcome [5] | outcome [6] | outcome [7] | outcome [8]
active: growth inhibition [4] 102%

CCCN1CCN(c2cc(NCC)c3c4c(onc24)-c2ccccc2C3=O)CC1
active: growth inhibition [4] 96%
inactive: growth inhibition [1] 11% | inhibition [2] 4% | inhibition [3] 6% | outcome [5] | outcome [6] | outcome [7] | outcome [8]

CCOc1ccc2c(NN=Cc3cc(OC)c(OC)c(OC)c3)cc(C)nc2c1
inactive: inhibition [2] 18% | inhibition [3] -4% | outcome [5] | outcome [6] | outcome [7] | outcome [8]
active: growth inhibition [1] 99% | growth inhibition [4] 101%

COc1ccc2nccc([C@@H](O)CN3CCC(NC(=O)c4nc(Cl)c(Cl)c(N)c4Cl)CC3)c2c1
active: growth inhibition [4] 87%
inactive: growth inhibition [1] 17% | inhibition [2] 16% | inhibition [3] 2% | outcome [5] | outcome [6] | outcome [7] | outcome [8]

Cc1cc(NC(=O)NCCN2CCC(NC(=O)c3ccc(C(F)(F)F)cc3)CC2)c2ccccc2n1
inactive: inhibition [2] 3% | inhibition [3] -3% | outcome [5] | outcome [6] | outcome [7] | outcome [8]
active: growth inhibition [1] 75% | growth inhibition [4] 98%

CCCc1cc(NCC)nc(Nc2ccc(C)cc2)n1
inactive: growth inhibition [1] 16% | inhibition [2] 22% | inhibition [3] -1% | outcome [5] | outcome [6] | outcome [7] | outcome [8]
active: growth inhibition [4] 95%

O=C1OC(c2cc3ccccc3n2S(=O)(=O)c2ccccc2)(c2cc3ccccc3n2S(=O)(=O)c2ccccc2)c2ccccc21
active: growth inhibition [1] 78% | growth inhibition [4] 95%
inactive: inhibition [2] 1% | inhibition [3] -1% | outcome [5] | outcome [6] | outcome [7] | outcome [8]

CCOc1ccc(-c2nonc2NC(=O)c2cccc(Cl)c2)cc1OCC
inactive: inhibition [2] -5% | inhibition [3] -8% | outcome [5] | outcome [6] | outcome [7] | outcome [8]
active: growth inhibition [1] 99% | growth inhibition [4] 100%

COc1cc2nc(NCCc3cccc(Cl)c3)nc(NCc3ccccc3)c2cc1OC
active: growth inhibition [1] 101% | inhibition [2] 97% | growth inhibition [4] 101%
inactive: inhibition [3] 0% | outcome [5] | outcome [6] | outcome [7] | outcome [8]

CN1CCN(c2ccnc3ccc(NC(=O)Nc4ccc(-c5ccncc5)c(C#N)c4)cc23)CC1
active: growth inhibition [1] 99% | growth inhibition [4] 101%
inactive: inhibition [2] 32% | inhibition [3] -3% | outcome [5] | outcome [6] | outcome [7] | outcome [8]

Nc1cccc(CNCc2ccc(-c3ccc(-c4nc5ccc(F)cc5[nH]4)s3)cc2)c1
inactive: inhibition [2] 12% | inhibition [3] 1% | outcome [5] | outcome [6] | outcome [7] | outcome [8]
active: growth inhibition [1] 93% | growth inhibition [4] 102%

O=C(/C=C/c1ccc([N+](=O)[O-])cc1)N1CCC(NS(=O)(=O)c2ccc(F)cc2)CC1
inactive: growth inhibition [1] -2% | inhibition [2] -7% | inhibition [3] -10% | outcome [5] | outcome [6] | outcome [7] | outcome [8]
active: growth inhibition [4] 96%

Cc1ccccc1C1CCN(c2ccc(C(=O)Nc3ccccc3)cn2)CC1
active: growth inhibition [1] 94% | inhibition [2] 53% | growth inhibition [4] 95%
inactive: inhibition [3] -2% | outcome [5] | outcome [6] | outcome [7] | outcome [8]

COc1ccc2nccc(NCC3(O)CCN(CC(O)c4ccc5c(c4)NC(=O)CS5)CC3)c2n1 (stereo not given)
inactive: growth inhibition [1] 3% | inhibition [2] 3% | inhibition [3] 2% | outcome [5] | outcome [6] | outcome [7] | outcome [8]
active: growth inhibition [4] 100%

O=C(Nc1ccc(Br)cc1)c1cc(Br)ccc1NS(=O)(=O)c1cc(C(F)(F)F)cc(C(F)(F)F)c1
active: growth inhibition [1] 67% | inhibition [2] 68% | growth inhibition [4] 85%
inactive: inhibition [3] -7% | outcome [5] | outcome [6] | outcome [7] | outcome [8]

CCOc1ccc(Br)cc1/C=C/C(=O)Nc1ccc2c(c1)CN(C)CCC2
inactive: growth inhibition [1] 37% | inhibition [2] 18% | inhibition [3] 1% | outcome [5] | outcome [6] | outcome [7] | outcome [8]
active: growth inhibition [4] 97%

Clc1ccc(CNC2CCN(CC3CCCCC3)CC2)cc1
active: growth inhibition [4] 92%
inactive: growth inhibition [1] 15% | inhibition [2] 12% | inhibition [3] 5% | outcome [5] | outcome [6] | outcome [7] | outcome [8]

Cc1ccc(CNc2cc(C(F)(F)F)nc(-c3ccc(S(C)(=O)=O)cc3)n2)cc1
inactive: inhibition [2] 2% | inhibition [3] -4% | outcome [5] | outcome [6] | outcome [7] | outcome [8]
active: growth inhibition [1] 72% | growth inhibition [4] 89%

CCNc1cc(C(=O)N[C@@H](Cc2ccccc2)[C@H](O)CNCc2cc(C#N)ccc2OC)cc(N2CCCC2=O)c1
active: growth inhibition [1] 51% | growth inhibition [4] 85%
inactive: inhibition [2] -1% | inhibition [3] -3% | outcome [5] | outcome [6] | outcome [7] | outcome [8]

OC(CNCc1ccccc1Oc1ccccc1)c1cccc(C(F)(F)F)c1 (stereo not given)
inactive: inhibition [2] -1% | inhibition [3] 10% | outcome [5] | outcome [6] | outcome [7] | outcome [8]
active: growth inhibition [1] 98% | growth inhibition [4] 104%

COc1ccc2nccc(N3CCC(SCCNCc4cc5c(cn4)OCCO5)C3)c2n1 (stereo not given)
inactive: inhibition [2] 30% | inhibition [3] 2% | outcome [5] | outcome [6] | outcome [7] | outcome [8]
active: growth inhibition [1] 100% | growth inhibition [4] 101%

COc1ccccc1-c1[nH]c2ccccc2c1CN1CCC(c2c(C)cccc2C)CC1
active: growth inhibition [4] 96%
inactive: growth inhibition [1] 13% | inhibition [2] 49% | inhibition [3] 3% | outcome [5] | outcome [6] | outcome [7] | outcome [8]

COc1cccc(CN2CCCC(CCC(=O)Nc3ccc(C(F)(F)F)cc3)C2)c1O (stereo not given)
active: growth inhibition [1] 97% | growth inhibition [4] 98%
inactive: inhibition [2] 15% | inhibition [3] -2% | outcome [5] | outcome [6] | outcome [7] | outcome [8]

O=C(Nc1ccc(Br)c(Cl)c1)c1cc([N+](=O)[O-])cc2cn[nH]c12
inactive: inhibition [2] 49% | inhibition [3] -1% | outcome [5] | outcome [6] | outcome [7] | outcome [8]
active: growth inhibition [1] 63% | growth inhibition [4] 99%

CCCCN(C(=O)c1ccccc1Cl)c1nnc(-c2ccccc2C)s1
active: growth inhibition [1] 86% | growth inhibition [4] 90%
inactive: inhibition [2] 12% | inhibition [3] 0% | outcome [5] | outcome [6] | outcome [7] | outcome [8]

CC1CCN(CCCNc2ccc(C(=O)Nc3ccc(C(F)(F)F)cc3)cc2[N+](=O)[O-])CC1
inactive: inhibition [3] -3% | outcome [5] | outcome [6] | outcome [7] | outcome [8]
active: growth inhibition [1] 100% | inhibition [2] 62% | growth inhibition [4] 101%

COc1cc(OC)cc(C(=O)Nc2nc(-c3ccccn3)cs2)c1
inactive: inhibition [2] 47% | inhibition [3] 1% | outcome [5] | outcome [6] | outcome [7] | outcome [8]
active: growth inhibition [1] 72% | growth inhibition [4] 97%

Cc1cccc2[nH]c(-c3ccc(-c4ccc(CN5CCN(c6cnccn6)CC5)cc4)s3)nc12
active: growth inhibition [4] 94%
inactive: growth inhibition [1] 42% | inhibition [2] 11% | inhibition [3] -6% | outcome [5] | outcome [6] | outcome [7] | outcome [8]

CCNc1cc(C(=O)N[C@@H](Cc2ccccc2)[C@H](O)CN[C@H](C)c2ccccc2)cc(N2CCCC2=O)c1
inactive: inhibition [2] -1% | inhibition [3] 6% | outcome [5] | outcome [6] | outcome [7] | outcome [8]
active: growth inhibition [1] 99% | growth inhibition [4] 97%

Oc1c(CN2CCC(Cc3ccccc3)CC2)cc(Cl)c2cccnc12
active: growth inhibition [1] 94% | growth inhibition [4] 96%
inactive: inhibition [2] 49% | inhibition [3] 4% | outcome [5] | outcome [6] | outcome [7] | outcome [8]

c1cncc(CCNCc2ccc(-c3ccc(CNC4Cc5ccccc5C4)cc3)cc2)c1
inactive: growth inhibition [1] 29% | inhibition [2] 32% | inhibition [3] 1% | outcome [5] | outcome [6] | outcome [7] | outcome [8]
active: growth inhibition [4] 92%
